High-throughput results from PubChem BioAssay.
Sfp PPTase inh = blocks B. subtilis Sfp PPTase activity | 3.5% of 310,000 active | Potency, µM, for inactives: largest response in the series, negative = inhibition, usual class: inhibitors | Biochemical Sfp PPTase activity, qHTS | Q9F4F7 | AID 1490;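 further: the enzyme is Sfp with the accession as filed and its product quenches rhodamine fluorescence; 0% = enzyme reaction without inhibitor and -100% = no enzyme wells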
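With Hepes-Na pH 7.6 buffer containing 10 mM MgCl2, Sfp (15 nM) modified BHQ-2-YbbR (12.5 uM) using rhodamine-CoA (5 uM). Two reads 30 minutes apart at 525/598 nm yielded each well's rate.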
BAZ2B block = BAZ2B (human) inhibition; Q9UIF8; AlphaScreen BAZ2B-H3K14Ac peptide displacement; Potency, µM (titrated, usually from 114 µM), without a hit: top-dose activity change, negative = inhibition, hits mostly inhibitors; 4.4% of 360,000 active; further: on the % scale 0 is the no-effect control and ±100 the full control effect; nearly all actives have a fitted effect of over 60% in size
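BAZ2B 50 nM plus b-H3(5-23)K14Ac 50 nM, PBS pH 7.4/0.01% Tween-20, 30 min RT; compound added (max 110 uM), 30 min RT; streptavidin donor/Ni-chelate acceptor beads 10 ug/mL final, 20 min dark; AlphaScreen read.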
HP1b chromo inh = inhibitors of HP1-beta chromodomain binding to methylated histone tails; AlphaScreen HP1-beta / biotin-H3K9me3 peptide binding; P83916; Potency, µM (doses to about 114 µM), for the others: at the highest dose activity change, negative = inhibition, hits mostly inhibitors; 0.56% of 390,000 active; further: nearly all actives have a fitted effect of over 70% in size
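HP1-beta protein (50 nM final) preincubated 30 min at room temperature with biotinylated H3(1-18)K9me3 peptide (50 nM) in PBS pH 7.4, 0.01% Tween-20, then compound added for 30 min. AlphaScreen streptavidin donor/nickel chelate acceptor beads (10 ug/mL final), 30 min dark, luminescence read.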
JMJD2A Tudor = JMJD2A Tudor domain (human) inhibition | Potency, µM (series often up to 114 µM), for inactives: top-dose activity change, negative = inhibition, usual class: inhibitors | AID 504339 | AlphaScreen JMJD2A-Tudor / H3K4me3 peptide binding | 4.4% of 390,000 active | O75164; further: on the % scale 0 is the no-effect control and ±100 the full control effect; nearly all actives have a fitted effect of over 50% in size
G9a block = inhibitors of human histone lysine methyltransferase G9a | Q96KQ7 | G9a H3K9 monomethylation, AlphaScreen, 2 h | Potency, µM (highest dose often 102 µM), for inactives: at the highest dose activity, negative = inhibition, actives largely listed as inhibitors | 8.8% of 350,000 active; further: on the % scale 0 is the no-effect control and ±100 the full control effect; nearly all actives have a fitted effect of over 75% in size
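Enzyme 20 nM + cpd, 15 min RT; add b-H3K9 pep 500 nM / SAM 20 uM; 2 h RT; anti-H3K9me1 Ab 0.5 ug/mL + SA donor / anti-rabbit acceptor beads 20 ug/mL each, 10 min; AlphaScreen read.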
Starred values were filed as active, the others as inactive; i = inactive; u = inconclusive; x = no result shown; ! = a repeat was not active; [ ] = dose if it differs, or a comment. In the library only some 12% were active in any assay of this set; here they are far more common. The call rests on the fitted dose curve; in most records, active means well fitted curve in the direction sought with a large enough effect; inconclusive means small, poorly fitted or top-dose-only effect, or another doubt; inactive means no such curve, though single readings can be large; an effect the other way counts as inactive or inconclusive. Potency means the concentration at half of the fitted maximal effect.

SMILES	Sfp PPTase inh	BAZ2B block	HP1b chromo inh	JMJD2A Tudor	G9a block
Cc1ccc(/C(=C\CN2CCCC2)c2ccccn2)cc1	-10%	-16%	x	-6%	7.5µM*!
CC#CCN1c2ccccc2[C@]23C[C@@H](C(=O)OC)N(S(=O)(=O)c4ccc(C#N)cc4)C2=NC(C(=O)OC)=C(C(=O)OC)[C@H]13	5%	x	x	x	x
COc1ccc(-c2cccc3c2NC(=O)C3=O)cc1OC	x	x	10%	u	x
Cc1cccc(C)c1NC(=O)CSc1nnc(-c2ccncc2)n1Cc1ccco1	-8%	-4%	23%	-5%	9%[59 µM]
O=C1c2[nH]nc(-c3ccccc3O)c2C(c2ccc(F)cc2)N1CCO (centres undefined)	x	-12%	45%	-12%	2%[59 µM]
COc1ccc(NC(=O)N2CCC(c3nc4ccccc4[nH]3)CC2)cc1	9%	3%	46%	1%	40µM*
NCCSC1CC(=O)N(Cc2ccc(F)cc2)C1=O (centres undefined)	6%	-5%	36%	2%	40µM*
O=C(Nc1cnc(N2CCN(c3ccccc3)CC2)c(C(=O)O)c1)c1cccs1	x	50µM*	-9%	79µM*	u
O=C(Cn1ccn(-c2ccc(F)c(F)c2)c(=O)c1=O)NCc1ccccc1	x	-2%	23%	-11%	-1%[59 µM]
CS(=O)(=O)Nc1cccc(-c2cnc3ccccc3n2)c1	-19%	1%	16%	-14%	45µM*
CCCCCCNc1nc(-c2ccc(OC)cc2)c(CCC(=O)O)s1	-11%	u	-2%	-16%	45µM*
O=C(CNC(=O)c1ccccc1)OC(CCc1ccccc1)C(=O)Nc1cc(C(F)(F)F)ccc1Cl (centres undefined)	x	x	x	-18%	x
CCc1nnc(NC(=O)CSc2ccc(-c3ccc(C)cc3)nn2)s1	u	-28%	20%	-34%	50µM*
Cc1ccc(SCC(=O)OCC(=O)N(CCC#N)c2ccccc2)cc1C	x	13%	53%	u	56µM*
COc1ccccc1N1CCN(CCCn2c(=S)[nH]c3ccccc3c2=O)CC1	9%	u	26%	-36%	-10%
COc1ccccc1-c1nc(SCC(=O)NCc2ccccc2)c2c(=O)n(C)c(=O)n(C)c2n1	x	4%	20%[57 µM]	-2%	2%[59 µM]
O=C(Nc1ccc(Cl)cc1)OCCN1CCOCC1	x	x	16%[57 µM]	-12%	x
CSc1ccc(C2c3[nH]c4ccccc4c3CCN2C(=O)c2cc(C)n(C)n2)cc1 (centres undefined)	3%	u	x	x	x
COc1ccc(CNCCc2ccccc2)cc1OCC(N)=O	18%	1%	23%	-10%	x
O=C(CCCN1C(=O)/C(=C/c2ccco2)SC1=S)Nc1cccc(C(=O)O)c1	25µM*	45µM*	u	u	x
Cc1ccc(CS(=O)(=O)c2cn(CC(=O)N3CCOCC3)c3ccccc23)cc1	56µM*	-1%	51%	-9%	x
O=C(c1cccc(C(=O)N2CCN(Cc3ccccc3)CC2)c1)N1CCN(Cc2ccccc2)CC1	7%	-1%	30%	-5%	u
Cc1ccc(NC(=O)CCn2cccn2)cc1Cl	x	-4%	-8%	-16%	12%[59 µM]
NC(=S)N/N=C/c1ccc(-c2ccc(Cl)c(Cl)c2)o1	45µM*	u	3%	-28%	-35%[59 µM]
O=C(NCCN1C(=O)S/C(=C\c2cccs2)C1=O)[C@H](Cc1ccccc1)N1C(=O)c2ccccc2C1=O	3%	-8%	x	x	-7%[59 µM]
SMILES	Sfp PPTase inh	BAZ2B block	HP1b chromo inh	JMJD2A Tudor	G9a block
COc1cccc(-n2cnc(=O)c3cccnc32)c1	8%	2%	37%	-3%	5%[59 µM]
COc1ccc(/C=N/NC(=O)Nc2cccc3nsnc23)cc1	6%	-28%	11%	71µM*	0%[59 µM]
CC(=O)Nc1c(O)nc(SCC(=O)Nc2c(C)cccc2C)[nH]c1=O	79µM*	3%	23%	-23%	u
Oc1ccc(N=Nc2ccc3c(c2)OCCO3)c(O)c1	10%	u	-35%	40µM*	u
O=C(N/N=C/c1ccncc1)c1cccs1	17%	-1%	11%	-14%	11%
Cc1ccc(-c2ccc(/C=N/NC(N)=S)o2)cc1	20µM*	-28%	u	-35%	8.9µM*
O=S(=O)(Nc1ccc(-c2ccc3nncn3n2)cc1)c1cccs1	x	-1%	-8%	-15%	2%
Cc1cccc(Nc2nc(N)nc(CN3CCN(c4ccc(F)cc4)CC3)n2)c1	11%	-91%	-2%	56µM*	45µM*
COc1ccc(-n2c(SCC(=O)N3CCC(C)CC3)nc3c([nH]c4ccccc43)c2=O)cc1	x	6%	13%[57 µM]	-2%	4%[59 µM]
CC1(O)CC(c2ccc(Cl)cc2)=NN1C(=O)c1ccc([N+](=O)[O-])cc1 (centres undefined)	17%	14µM*	u	-24%[11.4 µM]	u
Cc1ccc(-c2csc(NC(=O)C3CSC4(C)CCC(=O)N34)n2)cc1 (centres undefined)	x	79µM*	7%	-2%	1%[0.501 µM]
CNC(=O)CN(C1CCCCC1)S(=O)(=O)c1ccc(OC)c(Cl)c1	5%	4%	9%	-6%	50µM*
CCC(CC)C(=O)Nc1nnc(-c2cccs2)s1	-5%	5%	-13%	-12%	16µM*
CCOC(=O)C1(CCOC)CCN(C/C=C/c2ccccc2OC)CC1	x	x	13%	-23%	x
COc1ccccc1N=Nc1c(C)[nH][nH]c1=O	-19%	u	-3%	-28%	35µM*
CCOc1ccccc1N(C)C(=O)Cn1nc(Cc2ccncc2)c2ccccc2c1=O	x	-12%	31%	-11%	2%[59 µM]
COc1cccc(C(=O)Nc2ccccc2)c1	1%	12%	53%	1%[57.1 µM]	0%[2.33 µM]
COc1ccc2nc(N3CCCCC3)c(C#N)cc2c1	79µM*	i	i	435%	i
S=C(c1ccc2c(c1)OCO2)N1CCOCC1	-27%	-23%	-6%	3%	32µM*
O=C(CN1CCN(C(c2ccccc2)c2ccccc2)CC1)N1CCOCC1	-11%	50µM*	18%	18µM*	8.9µM*
O=S(=O)(c1ccc(Cl)cc1)c1nnn2c1nc(NC1CCCCC1)c1sccc12	x	u	5%	-36%	-5%[59 µM]
